Most compounds without a hit are left out; they make up all but 1% or so of the library.
PTHR1 ag: qHTS for PTHR1 Agonists: Primary Screen. HEK293 GP2 PTHR1 cells, GloSensor cAMP luminescence, 1 h. hit rate 0.075% among 410,000. Parathyroid hormone/parathyroid hormone-related peptide receptor (Homo sapiens), Q03431. Potency, µM (highest dose often 115 µM), for the others: at the top dose activation, actives largely listed as activators; note: potency is the fitted concentration of half-maximal effect; nearly all actives have a fitted effect of over 55% in size
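HEK-293-derived GP2 cells expressing PTHR1 and a GloSensor cAMP reporter, 3,000/well, plated overnight, given luciferin plus IBMX (each 0.5 mM as added) for 1 h at 37 °C, then compound for 1 h at 37 °C. Luminescence was read after 15 min at room temperature.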
RXFP1 agonist: qHTS Assay for Agonists of the Relaxin Receptor RXFP1; HEK293T-RXFP1 cAMP TR-FRET, 30 min; response scale: percent of porcine relaxin response, buffer zero; Potency, µM (titrated, usually from 57.5 µM), for the others: at the highest dose activation, hits mostly activators; hit rate 0.3% among 370,000; AID 2676, 2010; note: potency is the fitted concentration of half-maximal effect; % is set by controls: 0 for no effect and ±100 for the full control effect; nearly all actives have a fitted effect of over 60% in size
Target sequence (Q9HBX9 whole entry, looked up): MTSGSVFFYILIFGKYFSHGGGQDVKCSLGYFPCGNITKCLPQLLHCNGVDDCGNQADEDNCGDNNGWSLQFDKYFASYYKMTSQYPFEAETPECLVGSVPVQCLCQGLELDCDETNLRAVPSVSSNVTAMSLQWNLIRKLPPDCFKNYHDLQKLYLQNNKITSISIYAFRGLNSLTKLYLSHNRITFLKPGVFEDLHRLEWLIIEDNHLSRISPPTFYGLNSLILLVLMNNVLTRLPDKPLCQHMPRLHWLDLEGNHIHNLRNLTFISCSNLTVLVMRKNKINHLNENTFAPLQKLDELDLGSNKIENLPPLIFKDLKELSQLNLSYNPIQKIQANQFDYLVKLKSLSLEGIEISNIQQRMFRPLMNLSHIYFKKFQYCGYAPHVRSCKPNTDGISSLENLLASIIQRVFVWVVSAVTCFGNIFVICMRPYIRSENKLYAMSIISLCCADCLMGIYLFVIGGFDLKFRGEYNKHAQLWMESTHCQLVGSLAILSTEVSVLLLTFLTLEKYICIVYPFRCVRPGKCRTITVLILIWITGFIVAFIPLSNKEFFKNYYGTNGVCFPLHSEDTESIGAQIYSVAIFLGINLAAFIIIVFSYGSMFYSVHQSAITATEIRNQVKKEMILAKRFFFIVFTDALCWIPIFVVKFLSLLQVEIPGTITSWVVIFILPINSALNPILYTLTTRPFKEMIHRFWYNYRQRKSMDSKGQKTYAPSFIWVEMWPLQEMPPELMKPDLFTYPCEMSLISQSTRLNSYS
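HEK293 cells stably expressing RXFP1, treated 30 min at 37C with compounds plus PDE4 inhibitor Ro 20174; cAMP measured by HTRF TR-FRET. Normalized to buffer and 29 nM porcine relaxin; EC50 by Hill fit.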
gsp agonist: qHTS for Agonist of gsp, the Etiologic Mutation Responsible for Fibrous Dysplasia/McCune-Albright Syndrome: qHTS | gsp mutant cells, cAMP HTRF, 30 min | Potency, µM (titrated, usually from 76.9 µM), inactives show at the highest dose activation (cAMP increase), most hits filed as activators | hit rate 0.13% among 340,000 | AID 624287, 2012; active = well fitted activation curve with a large enough effect; inconclusive = small, poorly fitted or top-dose-only effect, or another doubt; inactive = no such curve, though single readings can be large or run the other way; cell line not stated here;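 note: phosphodiesterase inhibitor Ro 20-1724 added with compounds to block cAMP breakdown; potency is the fitted concentration of half-maximal effect; nearly all actives have a fitted effect of over 60% in size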
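Cells in DMEM/10% FBS with G418 were pretreated with compounds in DMSO plus […] (300 uM stock) for 30 min at 37C. cAMP was measured by HTRF (cAMP-d2 plus anti-cAMP antibody-K) after 30 min at room temperature.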
RXFP1 antagonist: qHTS Assay for Antagonists of the Relaxin Receptor RXFP1; Relaxin receptor 1 (Homo sapiens), Q9HBX9; HEK293-RXFP1, relaxin-stimulated cAMP HTRF, 30 min; active compounds read low; activity change, negative = inhibition, % at 57.5 µM; hit rate 0.59% among 350,000;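 active = activity change of -60% or lower, but not beyond a set lower limit; inconclusive = change between -60% and -40%, or beyond the set limit; inactive = change above -40%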; note: % is set by controls: 0 for no effect and ±100 for the full control effect
gsp antagonist: qHTS for Antagonists of gsp, the Etiologic Mutation Responsible for Fibrous Dysplasia/McCune-Albright Syndrome: qHTS; gsp-mutant cells, cAMP HTRF, 30 min; Potency, µM (top dose mostly 76.9 µM), for the others: top-dose activity change, negative = inhibition, actives largely listed as inhibitors; hit rate 0.4% among 340,000; AID 624288, 2012; calls by dose curve; cell line not stated here;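 note: intracellular cAMP measured with PDE inhibitor Ro 20-1724 present during compound exposure; potency is the fitted concentration of half-maximal effect; % is set by controls: 0 for no effect and ±100 for the full control effect; nearly all actives have a fitted effect of over 65% in size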
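HTRF cAMP measurement after 30 min RT detection following 30 min, 37C compound treatment alongside […] (added as 300 uM solution) in G418-selected cells seeded at 2000/well and grown 16–24 h.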
* marks the source's active call; other numbers are inactive results; i = inactive; ? = inconclusive; / = not tested or not shown; [ ] = another dose, or the depositor's remark. Unless noted, calls come from the whole dose curve; as a rule, active = well fitted curve in the direction sought with a large enough effect; inconclusive = small, poorly fitted or top-dose-only effect, or another doubt; inactive = no such curve, though single readings can be large; an effect the other way counts as inactive or inconclusive.

SMILES	PTHR1 ag	RXFP1 agonist	gsp agonist	RXFP1 antagonist	gsp antagonist
CCCn1c(N)c(C(=O)COC(=O)c2c(C)noc2C)c(=O)n(C)c1=O	i	?	5.01µM*	14.2	7.9%
Cc1cc(=O)n2nc(N3CCCC3C(=O)Nc3cccc(F)c3)sc2n1 (centres undefined)	-2.3%	?	?	0.3	8.2%
COCCCNC(=O)CN1C(=O)COc2ccc(S(=O)(=O)N3CCCC3)cc21	-51.6%	1.0%	/	/	/
CC(C)N1CCc2c(sc(NC(=O)c3ccc4ccccc4c3)c2C(N)=O)C1	i	-2.6%	27.9%	-73.8*	0.0%
COCCN(CCOc1cc(C)cc(C)c1)Cc1ccc(Cl)cc1	-4.3%	1.8%	-2.5%	-22.2	0.9%
Cc1cc(C)nc(SCC(=O)NC2CCCCC2C)n1 (centres undefined)	11.7%	0.2%	0.9%[15.4 µM]	-60.6*	-0.6%
CCC(C)Sc1cc(-c2nc3cc(C)ccn3c2NC2CCCCC2)ccc1OC (centres undefined)	-44.2%	/	?	/	31.6µM*
Cc1sc(-c2cc3c([nH]c2=O)CC(c2ccccc2)CC3=O)nc1-c1ccc(Cl)cc1 (centres undefined)	17.9%	3.8%	/	-12.1	/
COc1cccc(Cn2cc(C(=O)c3ccc(Cl)cc3)c(=O)c3ccccc32)c1	-9.5%	-0.4%	/	-9.7	/
CCOC(=O)c1c(NC(=O)COc2cccc3c2CCN(C)C3=O)sc2c1CCC2	-37.8%	0.1%	-39.6%	14.7	14.1µM*
Cc1cc(NC(=O)c2cc(-c3ccccn3)nc3ccc(Br)cc23)no1	3.5%	-2.4%	?	2.0	-11.5%
Cc1ccc(C(=O)Nc2ccc3c(c2)C(=O)N(C)C3=O)c(C)c1	i	6.2%	35.5µM*	/	7.8%
COc1ccccc1N1CCN(S(=O)(=O)c2c(C)sc3ncn(CC(=O)N(C)c4ccc(C(C)C)cc4)c(=O)c23)CC1	-9.5%	0.7%	/	-6.6	/
O=C(NNC(=O)c1cc(-c2ccccc2)nc2ccccc12)Nc1cccc(Cl)c1	-16.4%	1.3%	10.7%	-23.7	?
C=CCNC(=S)Nc1sc2c(c1C(=O)OCC)CCN(C(=O)OCC)C2	-8.0%[57.5 µM]	11.2%	15.6%	-80.3*	-2.1%
OC(CNC1Cc2ccccc2C1)COc1ccc(Cl)cc1 (centres undefined)	4.2%	0.8%	12.1%	/	6.8%
COc1ccc2c(C)c(CCC(=O)NCc3ccc(C)cc3)c(=O)oc2c1	-23.9%	-1.0%	/	-9.2	/
C[C@H](CN1CCCC1)C(=O)c1ccc(C(F)(F)F)cc1	/	/	/	7.8	/
CCC1CN(C(=O)N2CCC(C(=O)NCCc3ccccc3Cl)CC2)c2cc(C)ccc2O1 (centres undefined)	-94.7%	3.0%	/	-87.5*	/
CCCn1c(SCC(=O)Nc2ccccc2C(=O)NC2CC2)n[nH]c1=O	-9.1%	14.9%	44.7µM*	-1.9	30.7%
COCCCn1c(C(=O)NCCC2=CCCCC2)cc2c(=O)n3ccccc3nc21	-14.8%	15.6%	7.08µM*	2.3	7.5%
O=C1c2[nH]nc(-c3ccccc3O)c2C(c2cccc(OCc3ccccc3)c2)N1CCCO (centres undefined)	-12.8%	1.8%	/	-64.1*	/
O=C(NCCc1ccccc1)c1cnc2sc(N3CCCCC3)nn2c1=O	-41.5%	-1.6%	/	1.9	/
COC(=O)c1ccc(CCc2cc(O)c(Br)cc2O)cc1	-36.7%	/	-3.6%	-96.5*	-6.3%
COc1ccccc1Nc1c2c(nc3ccc(NC(=O)/C=C/c4cccc(OC)c4OC)cc13)CCCC2	-8.9%	-1.5%	/	-4.5	/
SMILES	PTHR1 ag	RXFP1 agonist	gsp agonist	RXFP1 antagonist	gsp antagonist
COC(=O)[C@H](CC(C)C)N(Cc1ccccc1)S(=O)(=O)N(Cc1ccc(OC)cc1)[C@@H](CC(C)C)C(=O)OC	-7.1%	/	/	/	50.1µM*
CCc1cccc(-n2nnc(-c3nc(-c4ccc5c(c4)OCO5)no3)c2C)c1	-61.5%	-0.9%	/	3.7	/
O=C1S/C(=C/c2ccc(N3CCOCC3)o2)C(=O)N1Cc1ccc(F)cc1	i	1.3%	1.2%	-6.3	18.8%
CCCN(C(=O)Cn1ncc2c1-c1ccccc1OC2)c1cccc(C)c1	-67.0%	0.2%	/	/	/
CC(NC(=O)CN(C)Cc1cccc(Cl)c1)c1ccccc1 (centres undefined)	i	6.2%	1.8%[15.4 µM]	7.1	11.2µM*
Cc1cc(NS(=O)(=O)c2ccc(Nc3nc(-c4ccc(C)c(C)c4)cs3)cc2)no1	-21.8%	1.7%	-7.1%	12.1	22.4µM*
Cc1cc(=O)n2nc(N3CCCC3C(=O)Nc3ccccc3C)sc2n1 (centres undefined)	-20.6%	?	12.6µM*	6.6	4.5%
CCC1CN(C(=O)N2CCC(C(=O)NCCc3ccccc3C)CC2)c2ccccc2O1 (centres undefined)	-30.4%	-2.8%	/	-17.7	/
O=S(=O)(NC[C@@H]1CCC[C@H](CNS(=O)(=O)c2c(F)cccc2F)C1)c1ccc2c(c1)OCCO2	/	2.8%	/	/	/
Cc1nc(=S)c2ccccc2[nH]1	i	4.6%	?	2.1	8.0%
COc1ccc(-c2cn[nH]c2-c2ccc(OCc3ccc(F)cc3)cc2O)cc1OC	-21.3%	1.9%	-31.4%[15.4 µM]	-72.9*	-16.2%
CC(C)Cc1ccc(C(C)C(=O)OCc2ccccn2)cc1 (centres undefined)	/	/	/	-31.8	/
CCOC(=O)c1[nH]c2ccccc2c1NC(=O)c1ccc(OC(C)C)cc1	-15.1%	2.9%	/	/	/
Cc1cccc(-c2ccc3ncnc(NCc4cccc(F)c4)c3c2)c1	/	6.1%	/	/	/
O=C(CSC1=NCCS1)Nc1ccc(F)cc1	-30.3%	-0.1%	1.1%	13.9	8.91µM*
COCCN1C(=O)c2[nH]nc(-c3ccccc3O)c2C1c1ccc(Cl)c(Cl)c1 (centres undefined)	i	-0.1%	/	-70.0*	/
O=C(Nc1ccc(S(=O)(=O)Nc2ncccn2)cc1)c1cc(=O)c2ccccc2o1	i	1.9%	/	-11.2	/
CN1C(=O)c2ccc(NC(=O)c3cccc4ccccc34)cc2C1=O	-24.9%	5.3%	22.7%	6.1	-3.7%
CC(C)CC(=O)N1CCN(Cc2ccc3ccccc3c2)CC1	-27.5%	0.1%	-30.0%	8.3	1.9%
COc1ccc(-n2cc3c(-c4cccc(Br)c4)nnc(C)c3n2)cc1	-18.3%	0.5%	27.2%	?	39.8µM*
COc1cccc(CNC(=O)c2oc3c(c2C)-c2nn(Cc4cccc(Cl)c4)cc2CC3)c1OC	-29.3%	13.6%	/	?	/
